# Bioassay records as filed in PubChem.
# Mtb FBA inh – inhibitors of M. tuberculosis fructose-bisphosphate aldolase; inhibition, % at 1 µM; AID 588726; purified M. tuberculosis FBA, fluorescence read-out; P9WQA3; 2.3% of 360,000 active;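 also: 0% = vehicle and 100% = reference inhibitor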
# Target sequence (P9WQA3 whole entry, looked up): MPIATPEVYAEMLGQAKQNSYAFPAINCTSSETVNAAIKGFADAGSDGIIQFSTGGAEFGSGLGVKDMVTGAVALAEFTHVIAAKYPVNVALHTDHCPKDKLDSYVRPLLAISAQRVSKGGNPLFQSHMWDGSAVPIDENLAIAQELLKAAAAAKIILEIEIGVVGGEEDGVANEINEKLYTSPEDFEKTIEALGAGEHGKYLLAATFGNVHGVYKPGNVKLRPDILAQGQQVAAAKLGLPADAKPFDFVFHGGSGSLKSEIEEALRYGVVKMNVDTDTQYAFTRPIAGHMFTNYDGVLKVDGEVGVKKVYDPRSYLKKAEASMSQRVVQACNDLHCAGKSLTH
# Mtb betalactam – beta-lactam sensitization of Mtb H37Rv; 0.27% of 330,000 active; AID 434955; M. tuberculosis H37Rv growth with meropenem, percent inhibition; inhibition, % at 25 µM; call rule not given here;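 also: growth measured after seven days incubation then overnight dye step; 0% = bacteria only wells and 100% = bacteria with antibiotic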
# DUSP3 inh – DUSP3 (human) phosphatase inhibition. P51452. recombinant VHR phosphatase, pNPP absorbance. inhibition, % at 13.3 µM. 0.52% of 290,000 active; in the data active = inhibition above about 50%
# Target sequence (P51452 whole entry, looked up): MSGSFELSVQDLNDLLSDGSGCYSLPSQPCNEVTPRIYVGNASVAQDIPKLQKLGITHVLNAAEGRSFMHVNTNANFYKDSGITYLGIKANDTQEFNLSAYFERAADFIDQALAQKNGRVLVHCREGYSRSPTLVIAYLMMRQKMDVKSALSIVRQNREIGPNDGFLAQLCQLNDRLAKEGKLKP
# GDH-TPI counter-1 – counter-screen for M. tuberculosis FBA inhibitors: GDH-TPI coupled enzymes | GDH-TPI coupled enzyme counterscreen, NADH absorbance | inhibition, % at 4.8 µM | 1.2% of 360,000 active | AID 588335; in the data active = inhibition above about 30%;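 also: 0% = DMSO wells and 100% = wells lacking the enzyme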
# Mtb hypoxia rep – Mtb hypoxia fluorescent reporter inhibition | M. tuberculosis hypoxia-regulated fluorescent reporter, fluorescence | AID 1159583 | 0.1% of 300,000 active | fluorescence inhibition, % (no concentration beside the values); in the data active = fluorescence inhibition mostly above about 23%, no sharp cut-off; inactive = mostly below about 17%
# Mtb FBA confirm – confirmation of M. tuberculosis fructose-bisphosphate aldolase inhibitors; shares compounds with Mtb FBA inh; inhibition, % at 1 µM; 78% of 5,600 active; purified M. tuberculosis FBA, fluorescence read-out;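 also: 0% = vehicle wells and 100% = reference inhibitor wells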
# GDH-TPI counter-2 – counter-screen for M. tuberculosis FBA inhibitors: GDH-TPI coupled enzyme inhibition; 81% of 5,600 active; AID 652141; GDH-TPI coupled enzyme counterscreen, fluorescence; inhibition, % at 1 µM; shares compounds with Mtb FBA inh; in the data active = inhibition above about 10%
# Active calls of the source: *; ? = inconclusive; · = no result shown; + = active, no number. A selection: hits, their analogues and other compounds. The true share with any hit is near 3.6%. Rule as the data show it, unless noted: active = inhibition above about 27%; inactive = the rest.
SMILES,Mtb FBA inh,Mtb betalactam,DUSP3 inh,GDH-TPI counter-1,Mtb hypoxia rep,Mtb FBA confirm,GDH-TPI counter-2
Fc1cnc(N2CCOCC2)nc1N1CCc2ccccc21,-2,50,8,29,7,·,·
Cc1cc(C)c(C)c(S(=O)(=O)Nc2ccccc2C(=O)O)c1C,27*,7,10,-6,-7,21,11*
c1cncc(-c2nnc(-c3cccs3)o2)c1,51*,-1,10,20,11,70*,47*
CCOc1c2ccc(C(=O)NCc3ccco3)cc2nn1CCOC,39*,-4,17,6,1,+,+
Cc1c(Cc2ccccc2)c(=O)oc2cc(OCc3nn[nH]n3)ccc12,83*,-6,-16,18,·,3,1
COc1ccc(C2CC(c3ccccc3)=NN2c2ccc(Cl)c(C(=O)O)c2)cc1 (stereo not given),86*,5,13,7,-6,+,+
Cc1cc(C)n2nc(C(=O)NCCc3ccccc3)nc2n1,12,-4,12,6,·,·,·
CSc1ncccc1C(=O)N1CCN(S(=O)(=O)c2ccc(C)cc2)CC1,-1,-6,26,-4,9,·,·
CCOC(=O)Cc1c(C)nc2c(-c3cccc(Br)c3)c[nH]n2c1=O,41*,98,0,6,-4,21,21*
Cc1cccc(C(N)=NOC(=O)c2ccco2)c1,·,·,·,·,7,·,·
CC(=O)OCC(=O)c1ccc2ccn(C(C)=O)c2c1,36*,11,18,15,3,15,20*
COCCNC(=O)CCc1c(C)nc2c(c(C)nn2-c2ccc(C)cc2)c1C,55*,-1,·,3,14,63*,49*
Cc1cc2c(c(=O)n1CCc1ccccc1)C(c1ccco1)C(C#N)=C(N)O2 (stereo not given),40*,2,-17,6,1,2,-3
O=C(COc1ccc2c(c1)oc(=O)c1ccccc12)NCC1CCC(C(=O)O)CC1 (stereo not given),34*,1,29,19,·,90*,54*
CCCCCCCNC(=O)COc1ccc2c(c1)C(=O)CC(C)(C)O2,43*,-3,-21,2,7,56*,56*
Cc1oc2c(CN3CCOCC3)c(O)ccc2c(=O)c1-c1ccccc1,98*,7,0,24,10,+,+
CSCC[C@@H](C(=O)Nc1ccc2c(c1)OCCO2)N1Cc2ccccc2C1=O,4,-9,8,-1,-7,·,·
CCOC(=O)c1c(CC(C)C)csc1N=CC1=C(O)CCCC1=O,·,·,·,·,3,·,·
CC(=O)Oc1ccc(-c2cc3ccccc3oc2=O)cc1,75*,0,·,37*,6,+,+
COCCCNc1ccn2nc(-c3ccccc3)cc2n1,21,·,·,7,·,·,·
CCOc1ccccc1N(CC(=O)NN=Cc1cc(Br)ccc1OC)S(C)(=O)=O,·,·,·,·,3,·,·
COc1ccc(Cl)cc1NC(=O)CC(C)=NNC(=O)C(=O)NCc1ccccc1,·,·,·,·,-10,·,·
O=[N+]([O-])c1ccc(O)c(C=NN=C2c3ccccc3-c3ccccc32)c1,·,·,·,·,3,·,·
Cc1oc2cc(O)ccc2c(=O)c1-c1ccccc1,71*,12,17,24,-1,199*,161*
C#CCNC(=O)C1=CC(c2ccc(C#C)cc2)CC(OCc2ccc(CO)cc2)O1 (stereo not given),·,·,·,·,18,·,·
SMILES,Mtb FBA inh,Mtb betalactam,DUSP3 inh,GDH-TPI counter-1,Mtb hypoxia rep,Mtb FBA confirm,GDH-TPI counter-2
CCc1c(C)c2ccc(OCC(=O)NCC3CCC(C(=O)O)CC3)cc2oc1=O (stereo not given),79*,-1,16,19,·,56*,36*
Cc1nn(-c2ccccc2)c2nc(-c3ccncc3)cc(C(=O)NCc3ccco3)c12,-2,99,0,5,1,·,·
CC1=C(C(=O)N2CCOCC2)C(c2ccccc2F)C2=C(CCCC2=O)N1 (stereo not given),28*,0,-1,14,4,92*,61*
N#C/C(=C/c1ccc(CNC(=O)C(=O)Nc2cc(Cl)cc(Cl)c2)o1)C(=O)NCc1cccnc1,0,5,2,-4,5,·,·
Cc1nc(-c2coc3c(CN(C)C)c(O)ccc3c2=O)cs1,42*,-7,17,20,6,6,-3
O=C(NN=Cc1ccc(Cl)cc1)c1nc2ccc([N+](=O)[O-])cc2c(=O)[nH]1,·,·,·,·,-8,·,·
Cc1ccc(S(=O)(=O)Nc2nc3c(s2)C(=O)CC(C)(C)C3)cc1,2,0,17,26,-1,·,·
NC(=O)c1ncn(C2OC(CO)C(O)C2O)c1O (stereo not given),·,·,·,·,6,·,·
CC(C)CC(NC(=O)c1nc[nH]c1C(=O)N1CCC(C)CC1)C(=O)OCc1ccccc1 (stereo not given),·,·,·,·,13,·,·
Cc1cnc(C(=O)NC(Cc2ccccc2)c2ccccc2)cn1 (stereo not given),-2,1,7,-10,8,·,·
CC1=C(C(=O)OC(C)C)C(c2cccnc2)C2=C(CCCC2=O)N1 (stereo not given),36*,-3,-6,15,-3,3,-2
CC(C)(C)CN1C(N)=NCC1c1ccccc1 (stereo not given),·,·,·,·,11,·,·
COc1cc(-c2cc(-c3ccc(O)cc3)nc(N)c2C#N)ccc1O,5,32,-5,18,5,·,·
Nc1nnc(N2CCCCC2)s1,4,-4,8,3,10,·,·
Cc1ccc(C(=O)CSc2nc(-c3ccccc3)ccc2C#N)cc1,1,3,-7,3,-9,·,·
Cn1nc(/C=C/c2ccccc2)ccc1=O,31*,-10,23,0,5,64*,56*
CCC(C)C(Nc1nc(-c2ccccc2)nc2c1oc1ccccc12)C(=O)O (stereo not given),·,·,·,·,2,·,·
O=C(c1ccccc1)N1CCN(C(=O)c2ccccc2)CC1,2,-3,-22,-2,3,·,·
CC(=O)OC[C@H]1O[C@@H](Sc2cccc3cccnc23)[C@H](OC(C)=O)[C@@H](OC(C)=O)[C@@H]1OC(C)=O,28*,?,4,10,7,57*,60*
COc1ccccc1COC(=O)N/C=C/c1ccco1,43*,-2,-2,-2,10,163*,121*
Cn1c(-c2ccc(N)cc2)nc2ccccc21,88*,-7,36,-4,8,+,+
COc1ccc(-c2ccc(/C=N/NC(=O)Cc3nnc(N)s3)o2)cc1Cl,29*,-7,13,38*,·,54*,30*
CCOC(=O)N1CCC2(CC1)NC(=O)c1ccccc1N2,85*,·,·,9,·,37*,25*
O=C(Nc1ccc(NC(=O)c2ccccc2O)cc1)Nc1ccc(F)cc1F,34*,-5,0,16,8,53*,51*
O=C(NCCCSc1ccccc1)c1cc(Cl)ccc1O,36*,15,-7,9,17,68*,48*
O=C1NN=C2CCCCCCC12 (stereo not given),29*,·,·,11,·,85*,70*
